S2 tox – reduces viability in counter-screen for ATXN expression inhibitors; S2 cells (HEK-293 line with an ATXN2-luciferase reporter) viability, CellTiter-Fluor protease fluorescence, 24 h; Potency, µM (titrated, usually from 56.7 µM), hits mostly cytotoxic; hit rate 0.49% among 400,000; AID 651635; further: potency means the concentration at half of the fitted maximal effect; nearly all actives have a fitted effect of over 40% in size
ATXN2 expr inh – reduces ATXN2 reporter expression in HEK-293 cells | HEK-293 ATXN2-luciferase reporter, luminescence, 24 h | Potency, µM (top dose mostly 57 µM), for inactives: top-dose activity change, negative = inhibition, hits mostly inhibitors | hit rate 0.72% among 360,000; further: potency means the concentration at half of the fitted maximal effect; on the % scale 0 is the no-effect control and ±100 the full control effect; nearly all actives have a fitted effect of over 55% in size
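ATXN2-luciferase reporter cells (luciferase flanked by upstream and downstream ATXN2 gene portions) were treated 24 h at 37 °C with compounds at up to 57 uM. SteadyGlo luminescence gave expression; GF-AFC fluorescence gave viability.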
MCF10A rereplic – inducers of DNA re-replication in MCF 10A breast cells | MCF 10A DNA re-replication, Hoechst nuclear intensity, 48 h | Potency, µM (doses to about 46.1 µM), for the others: at the highest dose activity, positive = re-replication, usual class: activators | hit rate 2.9% among 350,000; further: potency means the concentration at half of the fitted maximal effect; % of control where 0% means no effect; nearly all actives have a fitted effect of over 50% in size
SW480 rereplic – DNA re-replication induction in SW480 cells. SW480 DNA re-replication, Hoechst DNA content imaging, 48 h. Potency, µM (series often up to 46.1 µM), for the others: at the highest dose re-replication activation, hits mostly activators. hit rate 1.8% among 340,000. AID 624297; further: potency means the concentration at half of the fitted maximal effect; % of control where 0% means no effect; nearly all actives have a fitted effect of over 55% in size
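Compounds, transferred as 23 nL by pin tool, were incubated with cells for 48 hr; DNA content per nucleus was then quantified by Hoechst staining and fluorescence plate imaging.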
IL1B secr inh – blocks inflammasome-driven IL-1 beta release; activity change, % at 57.5 µM; AID 743279; hit rate 4.7% among 360,000; THP-1 LPS/ATP IL-1B secretion, AlphaLISA, 16 h; active compounds read low; in the data active means activity change below about -50%; inconclusive means mostly about -30% to -49%; further: on the % scale 0 is the no-effect control and ±100 the full control effect
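Secreted IL-1B measured by AlphaLISA bead assay after 16 h compound exposure of THP-1 cells; compounds (final up to 57.5 uM) added 1 h before LPS (250 ng/mL) and ATP (1.25 mM) stimulation; lower signal means less secretion.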
PINK1 modulator – changes PINK1 expression | PINK1 immunofluorescence, high-content cytometry, 24 h | Potency, µM (top dose mostly 76.6 µM), inactives show at the top dose activation (PINK1 increase), most hits filed as activators | hit rate 0.2% among 410,000; active means well fitted activation curve with a large enough effect; inconclusive means small, poorly fitted or top-dose-only effect; cell line not stated here; further: potency means the concentration at half of the fitted maximal effect; % of control where 0% means no effect; nearly all actives have a fitted effect of over 65% in size
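Cells are seeded, rested 12 hours, then given compound at five concentrations or DMSO for 24 hours. After fixation, blocking and antibody staining, PINK1 amount and mitochondrial localization are scored; CCCP serves as control.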
* hit, by the source's call; i = inactive; u = inconclusive; x = not tested or not shown; [ ] = another dose, or the depositor's remark. Only some compounds are listed: those with a hit (about 7.1% of all), similar ones and a draw of the others. Unless noted, the call rests on the fitted dose curve; in most records, active means well fitted curve in the direction sought with a large enough effect; inconclusive means small, poorly fitted or top-dose-only effect, or another doubt; inactive means no such curve, though single readings can be large; an effect the other way counts as inactive or inconclusive.

SMILES | S2 tox | ATXN2 expr inh | MCF10A rereplic | SW480 rereplic | IL1B secr inh | PINK1 modulator
CC(C)Oc1ccc(CNC(=O)CCn2c(=O)c3cccn3c3ccc(F)cc32)cc1 | x | x | x | x | x | 0%
Cc1cccc(CCNC(=O)c2nn(C)c3c2CSc2ccccc2-3)c1 | x | x | x | x | x | 5%
COc1ccc(OCC(O)CN(CC(O)COc2ccc(OC)cc2)c2cccc(O)c2)cc1 (configuration not stated) | i | -8% | 3% | -3% | -50* | 1%
COc1cc([C@@H]2[C@H]3CN(C)CC=C3C(C#N)=C(N)C2(C#N)C#N)cc2c1OCO2 | i | -18% | 8% | u | -16 | 18µM*
O=C(CN1CCC(C(O)(c2ccccc2)c2ccccc2)CC1)Nc1ccccc1 | u | -35% | -4% | -3% | -55* | -2%[38.3 µM]
Cc1nc2c(C(=O)NCc3ccccc3Cl)c[nH]n2c(=O)c1Cc1cccc(Cl)c1 | i | 0% | x | x | x | 0%
O=[N+]([O-])c1ccccc1C(=Nc1ccccc1)c1c(O)cc(O)cc1O | i | x | x | x | 0 | 7%
Cc1cc(=O)oc2c(C(=O)/C=C/c3ccccc3)c(O)ccc12 | i | 1% | u | -2% | 10 | 1%
CN(Cc1ccccc1F)C(=O)c1ccc(Oc2ccccc2)cc1 | i | 17% | 2% | -13% | -6 | 1%
Cc1ccc(C(=O)N2CCN(c3ccc(NC(=O)COc4ccccc4C)cc3)CC2)cc1 | i | -34% | 9% | 4% | -64* | -2%
O=C(NC(c1ccc(Cl)cc1)c1ccsc1)C1CCN(Cc2ccc(Oc3ccccc3)cc2)CC1 (configuration not stated) | u | -27% | x | x | -63* | 9%
CC(CCc1ccccc1)NC(=O)C(=O)c1c[nH]c2ccccc12 (configuration not stated) | i | -3% | 10µM* | 24% | 16 | 9%
Cc1cnc(C)c(-c2ccc(F)c3c2OC(CNC(=O)Cc2c(F)cccc2F)C3)n1 (configuration not stated) | i | x | x | x | x | 1%
COc1ccc(-c2cc(-c3nnc(COC(=O)CC4CC5CCC4C5)o3)c3ccccc3n2)cc1OC (configuration not stated) | i | -13% | u | 2.6µM* | 0 | 1%
C=CCNc1oc(-c2cccc(F)c2)nc1C#N | u | u | -55% | -1% | x | 1%
CCc1ccc(Nc2ncccc2C#N)cc1 | u | 33% | 0% | -165% | -59* | 1%
CCOC(=O)c1ccc(NC2=CC(c3ccc(F)cc3)N(c3ccc(C(=O)OCC)cc3)C2=O)cc1 (configuration not stated) | i | 0% | x | x | x | 1%
CCN1C(=O)c2ccccc2Sc2ccc(NC(=O)Nc3cccc([N+](=O)[O-])c3C)cc21 | i | u | x | x | x | 3%
CC(C)CSc1nc2ccccc2[nH]1 | i | 24% | 0.58µM* | u | -5 | 1%
CCN(C(=O)COC(=O)c1ccccc1Nc1ccccc1)c1c(N)n(Cc2ccccc2)c(=O)[nH]c1=O | u | x | u | u | -50* | 0%
Cc1ccc(S(=O)(=O)N(CC(=O)Nc2cccnc2)c2cc(Cl)ccc2C)cc1 | u | 0% | x | x | x | 4%
CCC(C(=O)NC1CCC(C)CC1)n1nc(C)c2sc3ccccc3c2c1=O (configuration not stated) | x | x | x | x | x | 1%
COc1ccc2cc3c(N)nn(C(=O)c4ccccc4Cl)c3nc2c1 | u | -23% | 23% | 4.1µM* | -65* | -1%
COc1ccc(CC(N)c2csc(NC(=O)NCc3ccccc3)n2)cc1 (configuration not stated) | u | u | x | x | -15 | 2%
CCN(CC)C(=O)c1ccc2c3c(cccc13)C(=O)N(CCc1ccc(OC)c(OC)c1)C2=O | x | u | u | 110% | -73* | 5%
SMILES | S2 tox | ATXN2 expr inh | MCF10A rereplic | SW480 rereplic | IL1B secr inh | PINK1 modulator
COCc1ccc(CN2CCOc3c(O)cc(-c4cc(C)c5ccc(F)cc5n4)cc3C2)o1 | u | x | x | x | x | 2%
Cc1ccc(NC(=O)COc2ccccc2C(N)=O)cc1S(=O)(=O)N1CCCCCC1 | 15µM* | u | 10% | -15% | -55* | 2%
CCOC(=O)c1ccc(OC(=O)c2cn(-c3cccc(OC)c3)c(=O)c3ccccc23)cc1 | x | x | x | x | x | 0%
COc1cc([N+](=O)[O-])cc(/C=N/NC(=O)c2ccc(C)nc2)c1O | u | u | 15µM* | x | 0 | -2%
CCOC(=O)Cn1c(=O)oc2cc(S(=O)(=O)N3CCC(C(=O)OCC)CC3)ccc21 | x | x | x | x | x | 0%
CCc1cccc(NC(=O)CCCCCC2NC(=O)NC2C)c1 (configuration not stated) | i | -16% | 13% | -1% | -109* | 3%
c1ccn2cc(-c3ccc4c(c3)OCCO4)nc2c1 | i | x | 2% | -3% | -5 | 0%
COc1ccccc1NC(=O)Nc1nnc(C(C)c2ccccc2)s1 (configuration not stated) | u | -39% | 23µM* | u | 84 | 8%
Cc1ccccc1NC(=O)N1CCCC(c2nc(-c3ccc(C(C)C)cc3)no2)C1 (configuration not stated) | u | -24% | 15µM* | 2% | -77* | 0%[38.3 µM]
COc1cc2c(cc1OC)C(C)N(C(=O)Nc1cc(C)cc(C)c1)CC2 (configuration not stated) | u | x | 3.7µM* | u | 35 | 7%
CC1(C)Cc2c(sc(NC(=O)COc3ccc(Cl)cc3)c2C#N)C(C)(C)N1 | i | -15% | u | u | -70* | 6%
O=C(CCN1C(=O)/C(=C/c2cccs2)SC1=S)Nc1cccc(O)c1 | i | 12% | u | 0% | -82* | -1%
CC(=O)c1ccc(N2CCN(C(=O)C3CCN(S(=O)(=O)c4c(C)noc4/C=C/c4ccccc4F)CC3)CC2)cc1 | x | x | x | x | x | 1%
Cc1cc(C)c2c(c1)/C(=N/NC(=O)c1cc(C)oc1C)CCC2 | i | -5% | u | 2.9µM* | -3 | 7%

Screening results from PubChem BioAssay.
